Results reported in PubChem BioAssay AID1159580 (chemical genetic matrix, 2015).
Among all 5,500 compounds or so, about 2,000 (36%) were called active. Another 18% or so got no clear call; they are omitted. Cut-off read from the data, not from the text of the source: active = normalized growth mostly below about 0.91 (no sharp cut-off); inconclusive = no clear call, values can overlap the other calls; inactive = mostly above about 0.92. Some of the results follow.

Experiment: chemical genetic growth profiling, strain panel (AID 1159580);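 note: tested at 20 µM; growth read once vehicle control cultures reached saturation at 30 °C; 1 = growth at the plate median or of vehicle wells; lower values mean less growth of the strain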
Settings: growth OD

Measured: normalized growth

C=C(C)C1CCC(C)(O)C2CC3OC3(C)C2C1 (stereo unspecified)
inactive: S. cerevisiae deletion strains, locus YAL013W, strain DEP1, stronger effect = lower value 1.01 | S. cerevisiae deletion strains, locus YBR021W, strain FUR4, stronger effect = lower value 1.02 | S. cerevisiae deletion strains, locus YBR229C, strain ROT2, stronger effect = lower value 1.01 | S. cerevisiae deletion strains, locus YCL029C, strain bik1, stronger effect = lower value 1.02 | S. cerevisiae deletion strains, locus YDL035C, strain GPR1, stronger effect = lower value 1.01 | S. cerevisiae deletion strains, locus YDL074C, strain BRE1, stronger effect = lower value 0.99 | S. cerevisiae deletion strains, locus YDL101C, strain DUN1, stronger effect = lower value 0.999 | S. cerevisiae deletion strains, locus YDL134C, strain PPH21, stronger effect = lower value 1 | S. cerevisiae deletion strains, locus YDL185W, strain tfp1, stronger effect = lower value 1.01 | S. cerevisiae deletion strains, locus YDL192W, strain arf1, stronger effect = lower value 1.02 | S. cerevisiae deletion strains, locus YDR101C, strain arx1, stronger effect = lower value 1 | S. cerevisiae deletion strains, locus YDR150W, strain NUM1, stronger effect = lower value 1.02 | S. cerevisiae deletion strains, locus YDR162C, strain NBP2, stronger effect = lower value 0.995 | S. cerevisiae deletion strains, locus YDR318W, strain mcm21, stronger effect = lower value 1.02 | S. cerevisiae deletion strains, locus YDR388W, stronger effect = lower value 1.01 | S. cerevisiae deletion strains, locus YDR502C, strain sam2, stronger effect = lower value 1.01 | S. cerevisiae deletion strains, locus YEL061C, strain CIN8, stronger effect = lower value 1 | S. cerevisiae deletion strains, locus YER110C, stronger effect = lower value 1.01 | S. cerevisiae deletion strains, locus YER155C, strain BEM2, stronger effect = lower value 0.999 | S. cerevisiae deletion strains, locus YER167W, strain BCK2, stronger effect = lower value 1.01 | S. cerevisiae deletion strains, locus YGL078C, strain dbp3, stronger effect = lower value 1.01 | S. cerevisiae deletion strains, locus YGL086W, strain mad1, stronger effect = lower value 1.02 | S. cerevisiae deletion strains, locus YGL248W, strain PDE1, stronger effect = lower value 1 | S. cerevisiae deletion strains, locus YGR078C, strain PAC10, stronger effect = lower value 0.995 | S. cerevisiae deletion strains, locus YGR135W, strain pre9, stronger effect = lower value 1 | S. cerevisiae deletion strains, locus YGR229C, strain SMI1, stronger effect = lower value 1.03 | S. cerevisiae deletion strains, locus YGR252W, strain gcn5, stronger effect = lower value 1.01 | S. cerevisiae deletion strains, locus YHR030C, strain SLT2, stronger effect = lower value 1 | S. cerevisiae deletion strains, locus YHR079C, strain IRE1 (second series), stronger effect = lower value 1.01 | S. cerevisiae deletion strains, locus YHR094C, strain hxt1, stronger effect = lower value 1.01 | S. cerevisiae deletion strains, locus YHR129C, strain ARP1, stronger effect = lower value 1 | S. cerevisiae deletion strains, locus YHR200W, strain rpn10, stronger effect = lower value 1.01 | S. cerevisiae deletion strains, locus YIL066C, strain RNR3, stronger effect = lower value 1.01 | S. cerevisiae deletion strains, locus YIL073C, strain SPO22, stronger effect = lower value 1.07 | S. cerevisiae deletion strains, locus YIL125W, strain kgd1, stronger effect = lower value 1.01 | S. cerevisiae deletion strains, locus YIR030C, strain dcg1, stronger effect = lower value 1 | S. cerevisiae deletion strains, locus YJL095W, strain BCK1, stronger effect = lower value 0.978 | S. cerevisiae deletion strains, locus YJL134W, strain LCB3, stronger effect = lower value 1.01 | S. cerevisiae deletion strains, locus YJL168C, strain set2, stronger effect = lower value 1 | S. cerevisiae deletion strains, locus YJL187C, strain SWE1 (second series), stronger effect = lower value 1.01 | S. cerevisiae deletion strains, locus YJR043C, strain POL32, stronger effect = lower value 1.03 | S. cerevisiae deletion strains, locus YJR075W, strain HOC1, stronger effect = lower value 1.06 | S. cerevisiae deletion strains, locus YKL009W, strain mrt4, stronger effect = lower value 1.02 | S. cerevisiae deletion strains, locus YKL068W, stronger effect = lower value 1.01 | S. cerevisiae deletion strains, locus YKL085W, strain MDH1 (second series), stronger effect = lower value 1 | S. cerevisiae deletion strains, locus YKL085W, strain MDH1, stronger effect = lower value 1 | S. cerevisiae deletion strains, locus YKL190W, strain CNB1, stronger effect = lower value 1 | S. cerevisiae deletion strains, locus YKR001C, strain vps1, stronger effect = lower value 1.02 | S. cerevisiae deletion strains, locus YLR039C, strain RIC1, stronger effect = lower value 0.992 | S. cerevisiae deletion strains, locus YLR058C, strain SHM2, stronger effect = lower value 1.01 | S. cerevisiae deletion strains, locus YLR102C, strain apc9, stronger effect = lower value 1.01 | S. cerevisiae deletion strains, locus YLR262C, strain YPT6, stronger effect = lower value 0.999 | S. cerevisiae deletion strains, locus YLR268W, strain sec22, stronger effect = lower value 1.01 | S. cerevisiae deletion strains, locus YLR330W, strain CHS5, stronger effect = lower value 1 | S. cerevisiae deletion strains, locus YLR342W, strain FKS1 (second series), stronger effect = lower value 1.04 | S. cerevisiae deletion strains, locus YLR371W, strain rom2, stronger effect = lower value 1.01 | S. cerevisiae deletion strains, locus YLR418C, strain cdc73, stronger effect = lower value 0.992 | S. cerevisiae deletion strains, locus YML016C, strain PPZ1, stronger effect = lower value 0.995 | S. cerevisiae deletion strains, locus YML032C, strain rad52, stronger effect = lower value 1.02 | S. cerevisiae deletion strains, locus YML124C, strain tub3, stronger effect = lower value 1.01 | S. cerevisiae deletion strains, locus YMR078C, strain ctf18, stronger effect = lower value 1.01 | S. cerevisiae deletion strains, locus YMR223W, strain ubp8, stronger effect = lower value 1.01 | S. cerevisiae deletion strains, locus YMR263W, strain SAP30, stronger effect = lower value 1 | S. cerevisiae deletion strains, locus YMR307W, strain GAS1, stronger effect = lower value 1.03 | S. cerevisiae deletion strains, locus YNL067W, strain RPL9B, stronger effect = lower value 1.02 | S. cerevisiae deletion strains, locus YNL128W, strain TEP1, stronger effect = lower value 0.99 | S. cerevisiae deletion strains, locus YNL153C, strain GIM3, stronger effect = lower value 1 | S. cerevisiae deletion strains, locus YNL233W, strain BNI4, stronger effect = lower value 0.998 | S. cerevisiae deletion strains, locus YNL250W, strain rad50, stronger effect = lower value 1.02 | S. cerevisiae deletion strains, locus YNL271C, strain bni1, stronger effect = lower value 1.01 | S. cerevisiae deletion strains, locus YNL298W, strain CLA4, stronger effect = lower value 1.01 | S. cerevisiae deletion strains, locus YNL307C, strain MCK1, stronger effect = lower value 1.02 | S. cerevisiae deletion strains, locus YNL322C, strain KRE1, stronger effect = lower value 1.01 | S. cerevisiae deletion strains, locus YNR052C, strain pop2, stronger effect = lower value 1.02 | S. cerevisiae deletion strains, locus YOL006C, strain TOP1, stronger effect = lower value 0.996 | S. cerevisiae deletion strains, locus YOL012C, strain htz1 0.919 | S. cerevisiae deletion strains, locus YOL147C, strain pex11, stronger effect = lower value 1.01 | S. cerevisiae deletion strains, locus YOR061W, strain CKA2, stronger effect = lower value 1 | S. cerevisiae deletion strains, locus YOR069W, strain VPS5, stronger effect = lower value 1.01 | S. cerevisiae deletion strains, locus YOR136W, strain idh2, stronger effect = lower value 1.03 | S. cerevisiae deletion strains, locus YOR144C, strain elg1, stronger effect = lower value 1.01 | S. cerevisiae deletion strains, locus YOR184W, strain ser1, stronger effect = lower value 1.03 | S. cerevisiae deletion strains, locus YOR316C, strain cot1, stronger effect = lower value 1.01 | S. cerevisiae deletion strains, locus YPL055C, strain LGE1, stronger effect = lower value 1 | S. cerevisiae deletion strains, locus YPL241C, strain CIN2, stronger effect = lower value 1 | S. cerevisiae deletion strains, locus YPR119W, strain clb2, stronger effect = lower value 1.01 | S. cerevisiae deletion strains, locus YPR141C, strain kar3, stronger effect = lower value 1.01 | S. cerevisiae deletion strains, locus YPR163C, strain tif3, stronger effect = lower value 1.02 | S. cerevisiae deletion strains, locus YPR167C, strain met16, stronger effect = lower value 1.01 | S. cerevisiae deletion strains, strain wtn01, stronger effect = lower value 1 | S. cerevisiae strains, strain wild type, stronger effect = lower value 1.04
